Shown are actives, neighbours in structure and some others; about 5.2% of the full set was active somewhere.
Coupling enz: coupling enzyme interference in Giardia aldolase counter-screen | activity change, negative = inhibition, % at 58.2 µM, hits read low | 290,000 tested, 0.67% active | AID 2472 | coupling enzyme system counterscreen, AmpLite Red fluorescence; in the data active = activity change below about -30%
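Final compound at 57.5 uM, incubated 10 min at RT with coupling enzyme reagent (glyceraldehyde-3-phosphate), then 20 min with substrate and AmpLite Red detection. Fluorescence read at 525/598 nm; tests interference with the coupling assay, not aldolase inhibition.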
Sfp inh: Sfp phosphopantetheinyl transferase inhibition; Q9F4F7; Biochemical Sfp PPTase activity, qHTS; Potency, µM, usual class: inhibitors; 310,000 tested, 3.5% active;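 also: the enzyme is Sfp with the accession as filed and its product quenches rhodamine fluorescence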
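Fluorescence-quenching assay: 15 nM Sfp-PPTase preincubated 15 min at room temperature with compound, then 5 uM rhodamine-CoA and 12.5 uM BHQ-2-labelled YbbR peptide added. Fluorescence (ex 525/em 598 nm) read at start and after 30 min; difference gives rate.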
Tau fibril FP: tau fibrillization inhibition (FP). P10636. K18 P301L tau heparin fibrillization, Alexa594 FP, 6 h. Potency, µM (titrated, usually from 57.7 µM), hits mostly inhibitors. 280,000 tested, 0.39% active; also: nearly all actives have a fitted effect of over 55% in size
Target sequence (P10636 561-689 P618L limits assumed): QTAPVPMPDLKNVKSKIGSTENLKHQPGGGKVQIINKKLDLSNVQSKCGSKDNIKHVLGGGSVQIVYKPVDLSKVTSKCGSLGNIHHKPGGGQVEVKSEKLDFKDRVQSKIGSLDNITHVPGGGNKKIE
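Recombinant K18 P301L […], labeled with Alexa 594 at 0.24 uM over 15 uM unlabeled; heparin inducer 20 uM final; 37 C, 6 hr; FP endpoint.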
Tau fluor cs: counter-screen for tau fibril formation inhibitors | 280,000 tested, 0.93% active | tau K18 P301L Alexa594 fluorescence, heparin fibrillization | Potency, µM (top dose mostly 57.7 µM); also: nearly all actives have a fitted effect of over 55% in size
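Human K18 P301L tau (15 uM unlabeled plus 0.24 uM Alexa 594-labeled, final) in 100 mM sodium acetate pH 7 was mixed with compound and 20 uM heparin and incubated 6 hr at 37 C.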
Tau fibril ThT: tau fibrillization inhibition (ThT binding); 270,000 tested, 2.1% active; Potency, µM (top dose mostly 57.4 µM), hits mostly inhibitors; P10636; recombinant tau K18 P301L (four-repeat tau fragment), heparin-induced fibrillization, ThT fluorescence; also: nearly all actives have a fitted effect of over 55% in size
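K18 P301L tau (15 uM + 0.24 uM Alexa 594-tagged), heparin 20 uM, NaOAc pH 7, 6 h 37 C; ThT 30 uM, 1 h RT, ex 450/em 510 nm.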
Numbers stand for hits; i = inactive; ? = inconclusive; nt = no result given; [ ] = dose if it differs, or a comment. Unless noted, calls follow the shape of the dose curve; as a rule, active = well fitted curve in the direction sought with a large enough effect; inconclusive = small, poorly fitted or top-dose-only effect, or another doubt; inactive = no such curve, though single readings can be large; an effect the other way counts as inactive or inconclusive.

SMILES | Coupling enz | Sfp inh | Tau fibril FP | Tau fluor cs | Tau fibril ThT
CC(C)NC(=O)COC(=O)/C=C/c1ccco1 | i | 50µM | i | i | i
Cc1ccc(S(=O)(=O)NCCC(=O)Nc2ccc(Cl)c(Cl)c2)cc1C | i | i | 14µM | ? | i
CCOc1ccc(S(=O)(=O)N(C(=O)c2ccco2)c2cc3sc(=O)oc3c3ccccc23)cc1 | i | 5.6µM | 28µM | i | 14µM
Cc1ncc(CO)c(/C=N/NC(=O)c2ccc(O)cc2)c1O | i | i | i | i | i
O=C(CCN1C(=O)C2CC=C(Cl)CC2C1=O)N1CCCCC1 (stereo not drawn) | i | 89µM | i | i | i
Cc1cc(-c2n[nH]c(=S)n2-c2ccccc2)nn1C | i | 79µM | i | i | i
c1ncc(CCCC2CCNCC2)[nH]1 | i | i | nt | nt | nt
CC1(C)C(=O)N(CC(=O)Nc2ccc(OC(F)(F)F)cc2)c2ccccc21 | nt | nt | i | i | i
O=C(O)c1cccc(/C=C2/C[C@@H]3[C@@H](/C=C/[C@@H](O)C4CCCCC4)[C@H](O)C[C@@H]3O2)c1 | i | i | nt | nt | nt
O=C(CSCc1ccc(Cl)cc1)N/N=C/c1ccccc1 | -37.0 | i | i | ? | i
CCc1nc(N)c(C#N)c(-c2ccco2)c1C | i | i | i | i | i
CCc1ccc(NC(=O)Nc2ccc3c(c2)N(C)C(=O)CS3)cc1 | i | i | ? | 18µM[quencher] | i
O=C(NCc1ccc(F)cc1)c1ccc(CS(=O)Cc2ccc(Cl)cc2)o1 (stereo not drawn) | nt | nt | i | i | i
COC(=O)c1cccc(NC(=S)Nc2ccc(Cl)c(Cl)c2)c1 | i | i | ? | 20µM[quencher] | i
O=C1C2=C(C(=O)c3ccccc31)C1O[C@](CCCCN3C(=O)c4ccccc4C3=O)(Cc3c1ccc1ccccc31)O2 | i | i | nt | nt | nt
COc1ccc2nc(/N=C/c3c(C)[nH]n(-c4ccc(C)cc4)c3=O)sc2c1 | i | i | i | ? | 18µM
O=C(COC(=O)c1ccc2c(c1)C(=O)N(c1cccc3ncccc13)C2=O)c1ccc(Cl)cc1 | i | 28.2µM | i | i | ?
O=C(CN1C(=O)C(c2ccc(F)cc2)=NC12CCCCCC2)Nc1ccccc1Cl | nt | nt | i | i | i
COc1ccc(C(=S)N2CCC(C(N)=O)CC2)cc1Br | i | 40µM | i | i | i
O=C(Nc1cccc(Cl)c1)c1cc(N=Nc2ccc([N+](=O)[O-])cc2Cl)ccc1O | i | i | 8.91µM | 1.12µM[quencher] | 0.891µM
CCCCN(CC)Cc1ccc(CNC(=S)Nc2ccc(C)cc2Cl)o1 | i | i | i | i | i
Cn1cnnc1SCC(=O)c1cc2ccccc2o1 | i | i | i | i | i
COc1ccc(N2CCN(c3ccnc4cc(Cl)ccc34)CC2)cc1 | i | 56.2µM | nt | nt | nt
COc1ccc(CNc2oc(-c3cccc4ccccc34)nc2C#N)cc1 | i | i | i | 8.9µM[quencher] | i
COc1ccc(-c2cn[nH]c2-c2ccc(OCc3ccccc3)cc2O)cc1OC | i | i | ? | 3.16µM[quencher] | i
SMILES | Coupling enz | Sfp inh | Tau fibril FP | Tau fluor cs | Tau fibril ThT
CCOC(=O)c1c(C)[nH]c(CCC(=O)Nc2c(Cl)cc(OC)cc2OC)c1C | nt | nt | i | ? | ?
Cc1c(CN(C)C)c2c(n1C)C(=O)c1ccc(Br)cc1-2 | i | i | i | i | ?
COC(=O)c1ccc(Cl)cc1NC(=O)N1CC=C(c2c[nH]c3ccccc23)CC1 | nt | nt | i | 11µM[quencher] | ?
OC1=C(O)c2nc3cc(F)ccc3nc21 | i | 40µM | nt | nt | nt
Cc1ccc2cc(CN(C(=O)c3ccco3)c3ccccc3C)c(=O)[nH]c2c1 | i | 50.1µM | i | i | i
Cc1cc(C)n(CC(=O)Nc2ccc(F)c(F)c2)c(=O)c1C#N | nt | nt | i | i | i
CCn1c(C(=O)Nc2cc(C)cc(C)c2)cc2sc(Cl)cc21 | nt | nt | i | i | i
O=S(=O)(/N=C(/NC(=S)Nc1ccccc1)c1ccccc1)c1ccc(Cl)cc1 | i | 45µM | nt | nt | nt
Cc1ccc(N2CC(C)Cn3c2nc2c3c(=O)n(CC(=O)O)c(=O)n2C)cc1 (stereo not drawn) | nt | nt | i | i | i
CSc1ccc(CCNC(=O)Cn2nc(C)n3c(cc4sccc43)c2=O)cc1 | nt | nt | i | i | i
CCCCn1c(-c2ccsc2)nc2c1c(=O)[nH]c(=O)n2CCC | -31 | 35µM | i | i | i
O=C(O)CCC(=O)c1cccc2ccccc12 | i | i | i | i | i
Cc1ccccc1NC(=O)Cn1c(SCC(=O)Nc2ccc(F)cc2)nc2ccccc21 | nt | nt | ? | i | i
Cc1ccc(-c2ccc(=O)n(CC(=O)NC(C)c3ccccc3)n2)cc1 (stereo not drawn) | nt | nt | i | i | i
COc1ccc(S(=O)(=O)c2c(O)c3ccc(C(=O)NCc4ccccc4)cc3[nH]c2=O)cc1 | nt | nt | i | i | i
COc1ccccc1/C=N/Nc1nncc2ccccc12 | i | ? | i | i | i
CC1CCCC2(C1)NC(=S)N(c1ccccc1)N2 (stereo not drawn) | i | 50.1µM | i | i | ?
Oc1ccc(N=Cc2ccc(-c3cccs3)s2)cc1 | -51 | 32µM | 14µM | ? | 7.9µM
O=C(CN1CCN(c2ccc(O)cc2)CC1)Nc1cc(S(=O)(=O)N2CCCC2)ccc1Cl | i | 44.7µM | i | ? | ?
